# Assay results taken from PubChem BioAssay (EPA / NIEHS).
# “And” between values parts separate entries of the source, which are not always exact repeats. Equal entries are not always repeated. Records with an inconclusive call do not appear. The source made the active and inactive calls. Rule for the calls: active = hit-call score of the fitted dose curve at least 0.9, where 1 is the maximum; inconclusive = response in the unintended direction; inactive = score below 0.9.
# System: zebrafish Estrogen Receptor (ER2a), gene 317734
# Experiment: ATG_zfER2a_XSP2: Attagene TRANS-FACTORIAL Multi-Species (XSP2) HepG2 Assay for zebrafish Estrogen Receptor (ER2a) (AID 2283818);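 note: hits raise reporter mRNA so AC50 reflects activation of zebrafish ER2a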
# Summary of the method: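 HepG2 cells transiently transfected with GAL4-UAS reporter units and chimeric zebrafish ER2a-Gal4, exposed 24 h; medium contains 3 nM 6-alpha-fluorotestosterone and 1.5 nM norgestrel. Reporter mRNA quantified by RT-PCR, HpaI digestion, capillary electrophoresis; gain versus DMSO.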
Structure (SMILES),outcome,AC50
CC(=O)O[C@]1(C(C)=O)CC[C@H]2[C@@H]3C=C(Cl)C4=CC(=O)[C@@H]5C[C@@H]5[C@]4(C)[C@H]3CC[C@@]21C,inactive,–
CCN(CC)CCOc1ccc(C(=C(Cl)c2ccccc2)c2ccccc2)cc1,inactive,–
CC(=O)[C@@]1(O)CC[C@H]2[C@@H]3CCC4=CC(=O)CC[C@]4(C)[C@H]3CC[C@@]21C,–,65.6 µM (active) and 13.5 µM (active)

# System: frog Estrogen Receptor (ER), gene 398734
# Experiment: ATG_frER1_XSP2: Attagene TRANS-FACTORIAL Multi-Species (XSP2) HepG2 Assay for frog Estrogen Receptor (ER) (AID 2283821);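 note: hits raise reporter mRNA above DMSO baseline so potency means agonist or activator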
# Summary of the method: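 HepG2, transient MRTU transfection, chimeric NR-GAL4/UAS reporters; 24 h compound exposure, 24-well. Readout: reporter mRNA via RT-PCR + capillary electrophoresis, fluorescence. Positive fit vs DMSO baseline.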
Structure (SMILES),outcome,AC50
CC(=O)O[C@]1(C(C)=O)CC[C@H]2[C@@H]3C=C(Cl)C4=CC(=O)[C@@H]5C[C@@H]5[C@]4(C)[C@H]3CC[C@@]21C,inactive,–
Cc1c(C)c2c(c(C)c1O)CCC(C)(COc1ccc(CC3SC(=O)NC3=O)cc1)O2 (stereo not drawn),inactive,–
CC(=O)[C@@]1(O)CC[C@H]2[C@@H]3CCC4=CC(=O)CC[C@]4(C)[C@H]3CC[C@@]21C,–,34.1 µM (active) and 27.4 µM (active)

# System: zebrafish Estrogen Receptor (ER2b), gene 317733
# Experiment: ATG_zfER2b_XSP2: Attagene TRANS-FACTORIAL Multi-Species (XSP2) HepG2 Assay for zebrafish Estrogen Receptor (ER2b) (AID 2283823);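 note: fitted upward as reporter gain over DMSO so potency reflects activation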
# Summary of the method: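 Reporter transcripts quantified by RT-PCR, fluorescent labelling and capillary electrophoresis after 24 h dosing of transfected HepG2 expressing zebrafish ER2b-GAL4 fusion. Medium contained 3 nM 6-alpha-fluorotestosterone plus 1.5 nM norgestrel; DMSO baseline.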
Structure (SMILES),AC50,outcome
CC(=O)O[C@]1(C(C)=O)CC[C@H]2[C@@H]3C=C(Cl)C4=CC(=O)[C@@H]5C[C@@H]5[C@]4(C)[C@H]3CC[C@@]21C,26 µM (active),–
CCN(CC)CCOc1ccc(C(=C(Cl)c2ccccc2)c2ccccc2)cc1,–,inactive
Cc1c(C)c2c(c(C)c1O)CCC(C)(COc1ccc(CC3SC(=O)NC3=O)cc1)O2 (stereo not drawn),–,inactive
CC(=O)[C@@]1(O)CC[C@H]2[C@@H]3CCC4=CC(=O)CC[C@]4(C)[C@H]3CC[C@@]21C,87.6 µM (active) and 58.2 µM (active),–

# System: frog Estrogen Receptor (ER2), gene 100174814
# Experiment: ATG_frER2_XSP2: Attagene TRANS-FACTORIAL Multi-Species (XSP2) HepG2 Assay for frog Estrogen Receptor (ER2) (AID 2283828)
# Summary of the method: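 Human liver HepG2, transient MRTU transfection (TRANS format, exogenous NR–Gal4). 24 h cpd exposure. Total RNA → RT → PCR → FAM label → HpaI cut → CE. Positive direction vs DMSO.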
Structure (SMILES),outcome,AC50
CC(=O)O[C@]1(C(C)=O)CC[C@H]2[C@@H]3C=C(Cl)C4=CC(=O)[C@@H]5C[C@@H]5[C@]4(C)[C@H]3CC[C@@]21C,inactive,–
CCN(CC)CCOc1ccc(C(=C(Cl)c2ccccc2)c2ccccc2)cc1,inactive,–
CC(=O)[C@@]1(O)CC[C@H]2[C@@H]3CCC4=CC(=O)CC[C@]4(C)[C@H]3CC[C@@]21C,–,124 µM (active) and 100 µM (active)
